Reference: PubChem BioAssay AID1275 (Emory University Molecular Libraries Screening Center, 2008)
Among all 1,000 compounds or so, about 160 (16%) were called active. The rule behind the calls is not given here. The list shows a part of the results.

molecular target: Neutrophil cytosol factor 1 (Homo sapiens) (UniProt P14598); assay: blockers of ligand binding to p47phox – biochemical, NADPH oxidase regulatory subunit, fluorescence polarization, dose response (AID 1275); conditions: at 12.5 µM
Sequence (P14598 whole entry, looked up): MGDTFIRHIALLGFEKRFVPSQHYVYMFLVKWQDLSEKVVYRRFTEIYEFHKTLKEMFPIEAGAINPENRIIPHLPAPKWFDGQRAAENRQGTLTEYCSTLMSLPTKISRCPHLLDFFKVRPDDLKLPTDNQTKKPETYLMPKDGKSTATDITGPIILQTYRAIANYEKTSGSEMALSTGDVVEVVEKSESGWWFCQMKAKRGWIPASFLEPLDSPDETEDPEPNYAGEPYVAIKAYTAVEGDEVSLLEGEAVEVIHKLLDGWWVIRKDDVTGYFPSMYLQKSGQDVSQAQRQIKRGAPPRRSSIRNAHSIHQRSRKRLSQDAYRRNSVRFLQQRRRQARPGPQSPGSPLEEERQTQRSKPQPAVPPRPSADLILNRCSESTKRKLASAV

Which percent of control, lower = inhibition does the source give for O=C1NC(=O)N(Cc2ccc(F)cc2)C(=O)/C1=C\c1ccc(N2CCCC2)cc1 here?
The percent of control, lower = inhibition was -40.7 (active).
